# Source: PubChem BioAssay AID651820 (National Center for Advancing Translational Sciences (NCATS), 2012)
# The campaign covered roughly 340,000 compounds. About 12,000 (3.5%) were called active. Entries that show only a call come without a potency. Not shown: some 18% with an inconclusive outcome. Calls follow the shape of the dose curve; as a rule, active = well fitted inhibition curve with a large enough effect; inconclusive = small, poorly fitted or top-dose-only effect, or another doubt; inactive = no such curve, though single readings can be large or run the other way. The full list was thinned out, with actives kept by preference.
# Test: qHTS Assay for Inhibitors of Hepatitis C Virus (HCV)
# Conditions: Huh7.5.1 HCVcc-Cre infection, luciferase reporter, 44 h; series mostly up to 41.8 µM
# Procedure, shortened: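 Infectious HCVcc-Cre (~0.5 moi) was added to cells just after compound, with cells seeded 4 h earlier at 1,000 per well. Luciferase activity after 44 h culture reported infection; substrate was incubated 15 min at room temperature before reading.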
# Potency is read from the fitted curve at half-maximal effect.
Structure (SMILES),"activity change, negative = inhibition",Potency
O=C(N/N=C/c1cccnc1)c1cc2ccccc2cc1O,–,inactive
O=c1oc2ccc(C#CC3(O)CCCCC3)cc2cc1-n1cc(-c2ccsc2)nn1,–,inactive
NCCN1CCN2C(=O)CN(C(=O)c3ccccc3)CC12 (centres undefined),–,inactive
c1ccc(-c2oc3ncnc(N4CCOCC4)c3c2-c2ccccc2)cc1,–,inactive
Cc1ccc(NC(=O)CCN2C(=O)c3ccccc3C2=O)cc1C,–,inactive
Cc1nn(CC(=O)N2CCCCC2)c(=O)c2nn(-c3ccccc3)c(C)c12,–,inactive
CN(C)c1ccc(/C=N/Nc2cc(N3CCOCC3)nc(N3CCOCC3)n2)cc1,–,3.98 µM (active)
COC(=O)C1=C(c2ccc(F)cc2F)C[C@@H]2CC[C@H]1N2C(=O)NC1CC1,–,inactive
NS(=O)(=O)c1ccc(CCNC(=O)CCCn2c(SCC(=O)N3CCCC3)nc3ccsc3c2=O)cc1,–,2 µM (active)
CCCCn1c(=S)[nH]c2ccccc2c1=O,–,inactive
O=[N+]([O-])c1ccc(N=NNc2ccc([N+](=O)[O-])cc2)cc1,–,inactive
CC(Cc1ccccc1)NCCC(c1ccccc1)c1ccccc1 (centres undefined),–,10 µM (active)
O=C(COC(=O)c1ccc(O)cc1O)NC(=O)c1ccccc1,–,inactive
O=C1NC(Cc2ccc(O)cc2)c2nc3ccc(Cl)cc3c(=O)n2-c2ccccc21 (centres undefined),–,inactive
Cc1csc(=O)n1CCC(=O)OCC(=O)NNC(=O)c1ccc(Br)cc1,–,inactive
O=C(CN1C(=O)NC2(CCCCCCC2)C1=O)NCc1ccc(F)cc1,–,inactive
Cc1cc(Br)ccc1NC(=O)c1sc2ncn(CC(=O)N3CCN(c4ccccn4)CC3)c(=O)c2c1C,–,inactive
Cc1ccc(NC(=O)CN(C)C(=O)Cn2nnc(-c3ccccc3)n2)cc1,–,inactive
CC(=O)Nc1cccc(-c2cnc3ccccc3n2)c1,–,inactive
C=CC[C@@H](CC(=O)NCCO)C(=O)N[C@H](C)COC(=O)[C@@H](CC=C)CC(=O)OC(C)(C)C,–,inactive
CCCCN(C(=O)C1CCC1)c1c(N)n(Cc2ccccc2)c(=O)[nH]c1=O,–,inactive
COc1cc(OC)c(C(=O)NNC(=O)c2ccc(NS(=O)(=O)c3cccs3)cc2)cc1OC,–,inactive
Nc1c(N(Cc2ccco2)C(=O)c2cccc(F)c2)c(=O)[nH]c(=O)n1Cc1ccccc1,–,inactive
CCCCCCOC(=O)NCC(O)c1ccccc1 (centres undefined),–,inactive

Structure (SMILES),"activity change, negative = inhibition",Potency
CC(=O)N(O)CCCCCNC(=O)CCC(=O)N(O)CCCCCNC(=O)CCC(=O)N(O)CCCCCNC(=O)CCC(=O)O,–,inactive
COc1ccccc1C(=O)OCC(=O)Nc1cccc(S(=O)(=O)NC2=NCCCCC2)c1,–,inactive
COc1ccc(Br)cc1/C=N/Nc1ccc(S(=O)(=O)Nc2ccccc2C(=O)O)cc1[N+](=O)[O-],–,inactive
COc1ccc(Cc2nc(-c3ccccn3)no2)cc1OC,–,inactive
Cn1nc(C(F)(F)F)c(C(=O)Nc2cccc(C(F)(F)F)c2)c1SCc1ccc(Cl)cc1,–,10 µM (active)
CC(=O)NC12CC3CC(C1)CC(C(=O)N1CCN(S(=O)(=O)c4cccs4)CC1)(C3)C2,–,inactive
COc1ccc(CCNC(=O)CSc2nc3[nH]ncc3c(=O)n2-c2cccc(C(F)(F)F)c2)cc1OC,–,inactive
C=CCCC(=O)N1C[C@H]2CON(C)[C@H]2C[C@H]1c1cccc(Nc2ccccc2)c1,-15.5% [at 8.37 µM] (inactive),–
CC(=O)N1c2ccc(S(=O)(=O)N3CCC(C(=O)NC4CCCC(C)C4C)CC3)cc2CC1C (centres undefined),–,inactive
COc1ccc(C(=O)NCC2CCCN2S(=O)(=O)c2cccs2)cc1OC (centres undefined),–,inactive
COc1cccc(NC(=O)C(=O)c2cn(CC(=O)N3CCOCC3)c3ccccc23)c1,–,11.2 µM (active)
CN1CCN(S(=O)(=O)c2cccc(C(=O)N3CCc4ccccc43)c2)CC1,–,inactive
O=C(NCc1ccc(Cl)cc1)C(=O)NCC1CCCN1S(=O)(=O)c1cccs1 (centres undefined),–,inactive
COc1ccc(N2CCN(S(=O)(=O)c3cc4c5c(c3)C(C)C(=O)N5CCC4)CC2)cc1 (centres undefined),0.733% [at 8.37 µM] (inactive),–
COc1cccc(N2CCN(C(=O)C3CCCN(S(=O)(=O)c4cnc[nH]4)C3)CC2)c1 (centres undefined),–,inactive
Cc1cccc(OCC(=O)OCC(=O)Nc2ccc(Cl)cn2)c1,–,inactive
CCc1cccc(CC)c1NC(=S)NCc1ccc2[nH]c(C)cc2c1,–,14.1 µM (active)
CCOc1cc(/C=N/O)cc(Br)c1OC,–,8.91 µM (active)
CCCN(CC(=O)Nc1ccccc1C)C(=O)c1ccc2[nH]c3c(c2c1)CC(C)CC3 (centres undefined),–,inactive
COc1ccc(C(=O)C[n+]2ccc(N)c(C)c2C)cc1,–,2.24 µM (active)
COc1ccc(COC(=O)c2n[nH]c3ccccc23)cc1F,–,inactive
COc1ccc(OCC(=O)Nc2ccc(NC(=O)c3ccco3)c(C)c2)cc1,–,inactive
CCOc1ccc2oc(C(=O)N(CC)CC(=O)Nc3ccc(NC(C)=O)cc3)c(C)c2c1,–,inactive
COc1ccccc1N1CCN(C(=O)C2Cc3ccccc3CN2C(=O)c2ccco2)CC1 (centres undefined),–,inactive

Structure (SMILES),"activity change, negative = inhibition",Potency
O=C(CSc1nnc(CN2CCCC2)n1-c1ccc(F)cc1)c1ccc2c(c1)OCO2,–,inactive
COc1ccc(-c2ccc3c(c2)C2CC3CCN2CCC#N)cc1 (centres undefined),-2.86% [at 8.37 µM] (inactive),–
N#Cc1ccc(CN2CCN(CC(=O)Nc3ccccc3C(=O)NC3CC3)CC2)cc1,–,inactive
Cc1ccccc1C(=O)N1CCN(c2ccc(NC(=O)c3cccs3)cc2)CC1,–,11.2 µM (active)
O=C(COC(=O)c1cccc(Cl)c1)NC1CCCCCCC1,–,inactive
Cc1ccc(OCC(O)CN2CCN(CC(O)COc3ccc(C)cc3Cl)CC2)c(Cl)c1 (centres undefined),–,25.1 µM (active)
CCc1ccc(-c2nn(-c3ccccc3C)cc2C(=O)N2CCN(C3CCS(=O)(=O)C3)CC2)cc1 (centres undefined),–,inactive
CCCc1nc2ccccc2c(C(=O)OCc2nnc(-c3cc(OC)c(OC)c(OC)c3)o2)c1CC,–,2.82 µM (active)
COc1ccc(OCC(=O)NNC(=O)C2CCC2)cc1,–,inactive
CCN(CC)c1ccc(/C=N/NC(=O)c2cnccn2)c(O)c1,–,3.55 µM (active)
Cc1ccc2nc(/C(C#N)=C\c3ccc(OC(=O)c4cccs4)cc3)[nH]c2c1,–,1.78 µM (active)
CC(OC(=O)c1ccccc1NCCO)C(=O)Nc1ccnn1C(C)C (centres undefined),–,inactive
COc1ccc(OC)c(-c2csc(NC(=O)C3=NNC(=O)CC3)n2)c1,–,0.891 µM (active)
O=C(NCCc1ccccc1)c1c[nH]c2ccc(F)cc2c1=O,–,inactive
COC(=O)C1=C(c2cc3ccccc3o2)C[C@@H]2CC[C@H]1N2C(=O)NC1CCCCC1,–,7.94 µM (active)
COc1cc2c3c(c1)/C(=C1/SC(=S)NC1=O)C(=O)N3C(C)(C)C=C2C,–,25.1 µM (active)
CCCS(=O)(=O)N1CCCC(C(=O)N2CCN(c3ccccc3)CC2)C1 (centres undefined),–,inactive
CCS(=O)(=O)N1CCCC(C(=O)NCc2ccc(C)cc2)C1 (centres undefined),–,inactive
CCN(CC)S(=O)(=O)c1ccc(CNC(=O)CN2C(=O)NC3(CCc4ccccc43)C2=O)cc1 (centres undefined),–,inactive
COc1cccc(CCNC(=O)COc2cccc3c2OC(C)(C)C3)c1,–,inactive
COCCN(CCOC)S(=O)(=O)NC[C@H]1O[C@@H](n2cnc3c(N)ncnc32)[C@H](O)[C@@H]1O,–,inactive
COc1ccccc1CNC(=O)c1ccc(N(C)S(=O)(=O)c2ccc(C)cc2)cc1,–,inactive
COc1ccc2[nH]c3c(c2c1)CCN1C(=O)C(CC(=O)NCCc2ccccn2)C[C@H](C(=O)N2CCOCC2)[C@@]31C (some centres undefined),–,inactive
Cc1ccccc1N1CCN(C(=O)c2cccnc2)CC1,–,inactive

Structure (SMILES),"activity change, negative = inhibition",Potency
Fc1ccc(/C=N/Nc2nc(-c3cccnc3)nc3ccccc23)cc1,–,inactive
CC(C)(C)OC(=O)C[C@@H]1C/C=C\C[C@@H](CC(=O)N[C@H](CO)Cc2ccccc2)C(=O)NCCOC1=O,–,inactive
O=C(N/N=C/c1ccoc1)c1ccc(Cl)cc1Cl,–,inactive
CC(C)N(Cc1ccccc1)C(=S)Nc1ccc(OC(F)F)cc1,–,inactive
Cc1ccc(S(=O)(=O)N(C)c2ccc(OCC(=O)OCc3ccc(C#N)cc3)cc2)cc1,–,inactive
Cc1cccc(C(=O)NCc2nnc(SC(C)C(=O)Nc3nnc(C)s3)n2C)c1 (centres undefined),–,inactive
CCOC(=O)c1c(C)[nH]c2c1-c1ccccc1C(=O)C2=O,–,2.51 µM (active)
OCCNc1nc(Nc2ccc(Cl)c(Cl)c2)nc2ccccc12,–,10 µM (active)
O=C(c1cc(COc2ccc(F)c(F)c2)on1)N1CCOCC1,–,inactive
CC1CCCCC1NC(=O)NC(=O)COC(=O)C1=NN(c2ccccc2)C(=O)CC1 (centres undefined),–,inactive
Cc1ccc(S(=O)(=O)N(C)c2ccc(OCC(=O)OCC(=O)N(CC#N)c3ccccc3)cc2)cc1,–,inactive
CCCN(CC(=O)Nc1ccccc1OC)C(=O)CCC(=O)c1ccc(F)cc1,–,inactive
O=C(COC(=O)c1ccc(F)cc1)Nc1ccc2c(c1)OCO2,–,inactive
CCN1CCC(O)(/C=C/c2ccc(C)cc2)C(C(=O)/C=C/c2ccc(C)cc2)C1 (centres undefined),–,14.1 µM (active)
COc1cc(-c2n[nH]c(=S)n2Cc2ccccc2)cc(OC)c1OC,–,inactive
CCCCOc1ccc(C(=O)NCC(=O)OCC(=O)c2c(N)n(C)c(=O)n(C)c2=O)cc1,–,inactive
CCOc1ccc(-n2c(O)c(/C=N/c3ccnn3Cc3ccncc3)c3ccccc3c2=O)cc1,–,inactive
COc1ccccc1C(=O)NCCC(=O)NCC(c1ccco1)N1CCCCC1 (centres undefined),–,inactive
CC(OC(=O)c1cc2ccccc2[nH]1)C(=O)N(C)c1ccccc1 (centres undefined),–,inactive
COc1ccc(-c2csc(NC(=O)c3ccc(N4C(=O)CCC4=O)cc3)n2)cc1OC,–,inactive
O=C(CSc1nc2[nH]ncc2c(=O)[nH]1)Nc1ccc(F)cc1,–,inactive
COc1ccc(NC(=O)N2CCC3(CC2)OCCO3)c(OC)c1,–,inactive
